Six1-Eya2 blk – inhibitors of human Six1/Eya2 interaction. 360,000 tested, 0.56% active. AlphaScreen GST-Six1/His-Eya2 binding, biochemical; active compounds read low. Q15475+O00167. AID 651725. activity change, % (concentration not given with the values); in the data active means activity change below about -65%; inconclusive means mostly about -30% to -63%
Target sequence (O00167 whole entry, looked up): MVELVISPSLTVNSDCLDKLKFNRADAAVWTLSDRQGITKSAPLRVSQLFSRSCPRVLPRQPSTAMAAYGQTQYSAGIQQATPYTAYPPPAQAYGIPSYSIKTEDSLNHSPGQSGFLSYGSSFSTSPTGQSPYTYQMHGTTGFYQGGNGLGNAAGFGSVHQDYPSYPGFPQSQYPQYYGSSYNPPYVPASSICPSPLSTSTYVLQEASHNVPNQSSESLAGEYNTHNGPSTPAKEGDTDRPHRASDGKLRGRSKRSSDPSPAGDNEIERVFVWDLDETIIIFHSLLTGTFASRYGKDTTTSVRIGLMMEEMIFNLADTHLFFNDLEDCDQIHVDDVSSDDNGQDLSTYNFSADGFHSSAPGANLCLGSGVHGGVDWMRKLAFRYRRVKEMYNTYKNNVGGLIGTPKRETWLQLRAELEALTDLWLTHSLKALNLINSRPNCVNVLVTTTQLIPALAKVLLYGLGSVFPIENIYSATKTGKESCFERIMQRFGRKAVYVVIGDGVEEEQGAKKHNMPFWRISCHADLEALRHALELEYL
Target sequence (Q15475 whole entry, looked up): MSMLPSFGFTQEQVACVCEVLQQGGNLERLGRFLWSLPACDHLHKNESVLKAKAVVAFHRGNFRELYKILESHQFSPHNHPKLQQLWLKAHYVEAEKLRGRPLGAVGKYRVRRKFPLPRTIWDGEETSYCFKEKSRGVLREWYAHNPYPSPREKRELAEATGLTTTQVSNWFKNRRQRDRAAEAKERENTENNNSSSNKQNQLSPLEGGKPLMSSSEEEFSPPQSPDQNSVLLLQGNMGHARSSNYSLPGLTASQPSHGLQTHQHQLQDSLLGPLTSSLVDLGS
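Compounds are tested against tagged Six1 and Eya2 proteins bridged by glutathione donor and nickel acceptor beads; after a one-hour incubation at 37 °C without light, AlphaScreen emission is recorded.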
IL1B secr inh – inflammasome signaling inhibition, IL-1 beta readout | THP-1 LPS/ATP IL-1B secretion, AlphaLISA, 16 h; active compounds read low | activity change, % at 57.5 µM | 360,000 tested, 4.7% active; in the data active means activity change below about -50%; inconclusive means mostly about -30% to -49%
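Secreted IL-1B measured by AlphaLISA bead assay after 16 h compound exposure of THP-1 cells; compounds (final up to 57.5 uM) added 1 h before LPS (250 ng/mL) and ATP (1.25 mM) stimulation; lower signal means less secretion.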
TDP1 inh – inhibitors of human tyrosyl-DNA phosphodiesterase TDP1; Potency, µM (top dose mostly 130 µM), for inactives: top-dose activity change, negative = inhibition, most hits filed as inhibitors; 350,000 tested, 0.28% active; Q9NUW8; AID 485290; recombinant TDP1, AlphaScreen DNA substrate cleavage; further: potency means the concentration at half of the fitted maximal effect; nearly all actives have a fitted effect of over 40% in size
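AlphaScreen read-out: signal falls as enzyme removes the 3' tyrosine-FITC from a 5'-biotinylated DNA oligo (15 nM, 5 min, RT). Enzyme was E. coli-made recombinant Tdp1 at 1 nM, exposed to compound for 15 min beforehand; beads 10 ug/ml, 10 min.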
DT40 TDP1 no CPT – qHTS for Inhibitors of human tyrosyl-DNA phosphodiesterase 1 (TDP1): qHTS in cells in absence of CPT. DT40 Tdp1-/- hTDP1 cells, no CPT, ATP luminescence, 48 h. Potency, µM (top dose mostly 46.2 µM), for inactives: at the top dose activity change, negative = growth inhibition, hits mostly inhibitors. 420,000 tested, 15% active. AID 686978, 2013; further: potency means the concentration at half of the fitted maximal effect; nearly all actives have a fitted effect of over 55% in size
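Chicken DT40 Tdp1-/- cells stably complemented with human TDP1 were seeded at 400 cells/well with DMSO in place of 20 nM camptothecin. After compound pinning, cells grew at least 48 hr at 37 °C; viability read by CellTiter-Glo luminescence.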
CtBP-E1A blk – blocks the CtBP interaction with E1A; AlphaScreen GST-E1A/His-CtBP binding, 1536-well; active compounds read low; 340,000 tested, 0.49% active; AID 651724; activity change, % (test concentration not listed); in the data active means activity change below about -65%; inconclusive means mostly about -30% to -63%
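Protein mix (5X: 125 nM each GST-E1A, His-CtBP) was incubated with pinned compound 2 h at 37 deg C in dark, in 50 mM Tris pH 8.0 buffer with 300 mM NaCl. Glutathione donor and nickel acceptor beads followed; AlphaScreen signal read after 1 h.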
TDP1 cell CPT – DT40-hTDP1 cell growth loss with CPT. chicken DT40 Tdp1-/-;hTDP1 cells + 20 nM CPT, ATP luminescence, 48 h. Potency, µM (doses to about 46.2 µM), for the others: at the highest dose activity change, negative = growth inhibition, hits mostly inhibitors. 420,000 tested, 12% active. AID 686979; further: potency means the concentration at half of the fitted maximal effect; nearly all actives have a fitted effect of over 55% in size
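Chicken DT40 Tdp1-/- cells complemented with human TDP1, 400 cells/well, exposed to compounds plus 20 nM camptothecin for at least 48 h at 37 C; viability read as ATP content by CellTiter-Glo luminescence.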
* marks the source's active call; other numbers are inactive results; ? = inconclusive; / = no result shown; [ ] = remark or other dose. Sampled rows, rich in hits. Any-hit rate of the full collection: about 18%. Unless noted, the call rests on the fitted dose curve; in most records, active means well fitted curve in the direction sought with a large enough effect; inconclusive means small, poorly fitted or top-dose-only effect, or another doubt; inactive means no such curve, though single readings can be large; an effect the other way counts as inactive or inconclusive. On the % scale 0 is the no-effect control and ±100 the full control effect.

SMILES | Six1-Eya2 blk | IL1B secr inh | TDP1 inh | DT40 TDP1 no CPT | CtBP-E1A blk | TDP1 cell CPT
CCCOc1ccc(C(=O)NCC(C)(C)N2CCOCC2)cc1 | -0.7 | 12.0 | 5.3% | -18.8% | 3.3 | 0.9%
CC(=O)Nc1ccc(NC(=O)C2(C)Cc3c(-c4cccc(C(N)=O)c4)ccnc3O2)cc1 (stereo not given) | -1.5 | 7.3 | / | -8.9% | -1.2 | 8.7%
CCN(CC)CCCN1C=C2C(=O)C(C)(OC(=O)C3CCCC3)C(=O)C(c3ccccc3)=C2C=C1CCCC(=O)OC (stereo not given) | -6.5 | 8.8 | -5.6%[12.3 µM] | 0.8% | -2.6 | -8.3%
CCOc1ccccc1N(CC(=O)Nc1ccccc1C(=O)N1CCOCC1)S(C)(=O)=O | 7.9 | -10.1 | 0.4% | 1.2% | 2.1 | -2.8%
CCOC(=O)c1[nH]c(C)c(CCC(=O)N2CCN(c3cccc(OC)c3)CC2)c1C | / | / | 5.4% | ? | / | ?
CCOC(=O)c1c(NC(=O)COc2ccc(Br)cc2)sc(C(C)=O)c1C | / | / | -7.0% | 9.2µM* | / | ?
Cc1nn2c(CN(C(=O)CN3CCOCC3)c3ccccc3)nnc2c2ccccc12 | 2.6 | 1.4 | 2.6% | -3.8% | 7.9 | 25.5%
O=C(Cn1nnc(-c2ccccc2)n1)N1CCN(S(=O)(=O)c2ccc(Cl)cc2)CC1 | 1.1 | 0.0 | 4.4% | -14.2% | -4.9 | -12.6%
COc1ccccc1CN1C(=O)CN(C2CCCCCC2)C(=O)C1c1ccc(F)cc1 (stereo not given) | -2.3 | -21.2 | ? | 17.8µM* | -0.7 | 20.6µM*
Cc1ccc(CNC(=O)C2c3ccccc3C(=O)N(C)C2c2c[nH]c3ccccc23)o1 (stereo not given) | -15.8 | -4.7 | 4.1% | 14.6µM* | -12.0 | 20.6µM*
O=C(N[C@@H]1c2ccccc2C2(CCN(Cc3c(O)ccc4ccccc34)CC2)[C@H]1O)c1ccccc1 | / | / | / | -23.8% | / | -11.5%
CCOc1ccccc1NC(=O)Cn1c(=O)oc2cc(S(=O)(=O)NCc3ccccc3)ccc21 | / | / | 0.9% | ? | / | 13µM*
CC(=O)NS(=O)(=O)c1ccc(N=c2ssc3c2-c2cc(C)c(C)cc2NC3(C)C)cc1 | -16.8 | ? | 8.3% | ? | 3.9 | -20.3%
CC(C)c1ccc(NC2CCCN(C(=O)CC3CCCC3)C2)cc1 (stereo not given) | -27.1 | -5.2 | 10.1% | 10.3µM* | / | 20.6µM*
CCOc1ccc(CN2CCNC(=O)C2CC(=O)N(C)Cc2nonc2C)cc1 (stereo not given) | 22.1 | 0.0 | 3.1% | -2.1% | 0.0 | -2.5%
COc1ccc(N2CC(C(=O)N[C@@H](C)C(=O)NC3CCCCC3)CC2=O)cc1 (stereo not given in full) | 0.1 | 16.5 | -0.1% | 18.1% | -2.3 | 4.0%
O=C(CSc1nc2c([nH]c3ccccc32)c(=O)n1-c1cccc(Cl)c1)NCc1ccccc1 | / | / | 0.0% | ? | / | ?
Nc1nnc2cc(Cl)ccc2n1 | -24.3 | ? | / | -23.3% | -19.5 | ?
O=C(CCCN1C(=O)/C(=C\c2ccccc2)SC1=S)Nc1ccc(C(=O)O)cc1 | -16.1 | 5.9 | -2.3%[0.0935 µM] | -25.8% | -27.2 | -2.6%
CNc1ccc(C=C2c3ccccc3-c3ccccc32)cc1 | / | / | / | 12.6µM* | / | ?
CC1CCCCN1S(=O)(=O)c1ccc(C(=O)N(CCCN(C)C)c2nc3ccc(Br)cc3s2)cc1 (stereo not given) | ? | -105.0* | 11.3% | ? | ? | 20.6µM*
Cn1c(=O)c2cc(NC(=S)NC3CC3)ccc2n1C/C=C/c1ccccc1 | -7.9 | -23.5 | / | -1.7% | 0.2 | -2.6%
CC(C)Oc1ccc(C(=O)N(CN2CCCC2=O)c2ccc(F)cc2)cc1 | 23.9 | 23.9 | 5.1% | -22.8% | 46.7 | ?
Cn1cc(-c2cc3n(n2)CCC(=O)N3CCCC(=O)Nc2ccc(F)cc2F)c2ccccc21 | / | / | 3.0% | ? | / | ?
Cc1ccnc(SCc2cc(=O)c(OC(=O)c3ccc(Cl)c([N+](=O)[O-])c3)co2)n1 | -10.5 | 14.2 | 6.7% | -4.2% | 25.0 | -16.1%
SMILES | Six1-Eya2 blk | IL1B secr inh | TDP1 inh | DT40 TDP1 no CPT | CtBP-E1A blk | TDP1 cell CPT
O=C(CN(Cc1ccc(F)cc1)C(=O)c1csnn1)NCc1ccccc1 | -3.5 | 28.0 | -2.8%[0.0935 µM] | -0.3% | 1.3 | 5.6%
COc1ccccc1C(=O)N/C(=C/c1ccc(Br)cc1)C(=O)N1CCCC1 | -1.4 | -14.0 | 3.8% | 20.6µM* | 3.0 | 25.9µM*
Cc1nn(-c2ccccc2)c(C)c1C(=O)OC(C)C(=O)NC1CCCCC1C (stereo not given) | -4.2 | 22.8 | -4.8% | 20.6µM* | / | 13µM*
O=c1c2sc3ccccc3c2n(Cc2cccc(C(F)(F)F)c2)c(=O)n1-c1ccccc1 | / | / | -2.7% | 13µM* | / | ?
O=C(Nc1cccc(S(=O)(=O)Nc2ccccc2Cl)c1)c1ccc(Cl)nc1 | -22.5 | 6.6 | 4.3% | 14.6µM* | -0.1 | 11.6µM*
O=C(c1ccco1)c1cn(CCOc2ccc(Cl)cc2)c2ccccc12 | / | / | 0.0% | ? | / | ?
O=C(CNC(=O)c1cccs1)N/N=C/c1ccccc1[N+](=O)[O-] | -5.5 | -2.7 | 0.2%[0.0935 µM] | -15.8% | -6.1 | 20.9%
O=C(C[C@@H]1C[C@H]2c3cc(NC(=O)c4cccnc4)ccc3O[C@H]2[C@H](CO)O1)NCc1ccc(Oc2ccccc2)cc1 | -4.2 | 74.9 | / | 5.8µM* | -4.0 | 13µM*
O=C(CSc1ccc2nnc(-c3ccccn3)n2n1)Nc1nccs1 | -81.2* | 3.4 | 1.2% | -12.1% | -88.0* | -0.4%
Cc1cc(C)c(NC(=O)CCN2C(=O)c3ccccc3Sc3ncccc32)c(C)c1 | / | / | -5.1% | 20.6µM* | / | ?
O=C(c1ccc(Cn2cc(Br)cn2)cc1)N1CCN(c2ccccc2)CC1 | -10.2 | -10.9 | 3.3% | 16.4µM* | -2.8 | 14.6µM*
CCn1cc(CN2CCCC(C(=O)Nc3cccc(-n4cccn4)c3)C2)c(C)n1 (stereo not given) | -0.2 | 8.7 | 1.9%[56.1 µM] | -5.1% | 7.8 | -2.5%
COc1ccccc1-n1cnnc1SCC(=O)NC1CCCC1 | 4.3 | 3.4 | 1.1% | -3.1% | / | 21.9%
COc1ccc(-n2c(-c3ccc(Br)cc3)c[n+]3c2CCc2ccccc2-3)cc1 | 0.8 | -59.3* | 7.9% | 0.92µM* | -3.4 | 1.64µM*
COc1ccc(CNC(=O)C2CC(C)=C(C)CC2C(=O)O)cc1OC (stereo not given) | 0.0 | 24.4 | 3.5% | 1.3µM* | 1.4 | 1.3µM*
COc1ccc(OC)c(NC(=S)N(CCc2c(C)[nH]c3ccccc23)Cc2cccs2)c1 | ? | -10.1 | 6.6% | ? | -20.5 | ?
